Only some compounds are listed: those with a hit (about 2.1% of all), similar ones and a draw of the others.
MsrA inhibitor = bovine MsrA enzyme inhibitors, primary screen, biochemical, absorbance, HTS | inhibition, % at 15.5 µM | purified bovine MsrA, absorbance read-out | Methionine sulfoxide reductase A (Bos taurus) | actives 0.75% (n = 360,000);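 note: 0% = vehicle wells with enzyme and 100% = reference inhibitor wells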
ABCB6 inh MLPCN = ABCB6 transporter inhibitors, primary screen, K562-ABCB6 cells, flow cytometry, MLPCN library; ATP-binding cassette sub-family B member 6 (Homo sapiens), Q9NP58; AID 602162, 2011; actives 0.19% (n = 360,000); fluorescence ratio to DMSO, % at 10 µM; K562-ABCB6 porphyrin accumulation, 1 h; hits give low values;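 active = fluorescence ratio to DMSO below 75%, the collection mean minus 3 SD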;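 note: signal is porphyrin accumulated inside mitochondria; 100% equals median channel fluorescence of DMSO control wells; lower ratio means ABCB6 inhibition with less porphyrin fluorescence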
Target sequence (Q9NP58 whole entry, looked up): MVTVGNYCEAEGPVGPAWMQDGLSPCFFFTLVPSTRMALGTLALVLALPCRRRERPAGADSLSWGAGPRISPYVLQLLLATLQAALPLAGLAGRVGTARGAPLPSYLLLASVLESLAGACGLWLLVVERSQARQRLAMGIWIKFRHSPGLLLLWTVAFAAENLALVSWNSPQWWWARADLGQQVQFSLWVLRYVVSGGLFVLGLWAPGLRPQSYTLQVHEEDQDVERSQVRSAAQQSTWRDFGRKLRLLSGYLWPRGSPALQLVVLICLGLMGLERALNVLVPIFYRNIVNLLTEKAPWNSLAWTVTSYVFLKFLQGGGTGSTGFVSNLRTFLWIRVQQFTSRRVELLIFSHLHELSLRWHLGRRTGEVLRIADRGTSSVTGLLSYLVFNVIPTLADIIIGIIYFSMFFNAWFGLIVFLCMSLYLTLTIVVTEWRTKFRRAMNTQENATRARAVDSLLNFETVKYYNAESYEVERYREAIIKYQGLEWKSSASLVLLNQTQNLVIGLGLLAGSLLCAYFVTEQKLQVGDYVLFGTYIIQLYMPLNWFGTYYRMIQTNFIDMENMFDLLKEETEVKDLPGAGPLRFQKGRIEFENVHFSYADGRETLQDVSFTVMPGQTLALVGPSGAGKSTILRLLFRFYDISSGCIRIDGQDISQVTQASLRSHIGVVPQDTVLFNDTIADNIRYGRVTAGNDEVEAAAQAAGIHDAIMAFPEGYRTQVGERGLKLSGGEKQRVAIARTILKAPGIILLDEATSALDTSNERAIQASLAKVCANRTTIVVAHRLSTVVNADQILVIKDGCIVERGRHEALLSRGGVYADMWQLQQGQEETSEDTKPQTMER
SMARCA2 activ = SMARCA2 (BRM) function activators, primary screen, cell-based, luminescence, high throughput. AID 652017, 2013. activation, % at 9.1 µM. MG213 cells, MMTV-luciferase reporter, dexamethasone, overnight. actives 1% (n = 370,000); in the data active = activation above about 7.8%;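 note: 0% = vehicle wells and 100% = reference activator wells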
MsrA act = bovine MsrA enzyme activators, primary screen, biochemical, absorbance, HTS; Methionine sulfoxide reductase A (Bos taurus); purified bovine MsrA, absorbance read-out; activation, % at 10.6 µM; actives 0.3% (n = 360,000); in the data active = activation above about 7.5%;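 note: 0% = vehicle and 100% = reference activator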
MsrA conf = bovine MsrA inhibitors, retest, confirmation, biochemical, absorbance, HTS | inhibition, % at 15.5 µM | shares compounds with MsrA inhibitor | actives 41% (n = 2,300) | purified bovine MsrA, absorbance read-out | AID 651822, 2012;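 note: coupled to thioredoxin reductase with NADPH and selenocystamine and DMSO as substrate; 0% = vehicle only and 100% = full effect of reference inhibitor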
SMARCA2 act conf = SMARCA2 (BRM) function activators, confirmation, cell-based, luminescence, triplicate. shares compounds with SMARCA2 activ. actives 30% (n = 3,500). AID 652260, 2013. activation, % at 9.1 µM. MG213 cells, MMTV-luciferase with dexamethasone, overnight; MG213 cells expressing E1A, Rb sequestered; DMSO wells 0%, reference activator 100%;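 active = activation above its plate's cutoff, the mean activation of tested wells plus 3 SD, cut at about 7.9% in these data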
VP16 Luc act = GAL4-VP16 luciferase reporter activation, counter-screen for SMARCA2 (BRM) activator project, cell-based, pG5luc, luminescence, high throughput. HEK293 GAL4-VP16 pG5luc reporter; scaled: DMSO wells 0%, SAHA wells 100%. shares compounds with SMARCA2 activ. actives 41% (n = 3,500). activation, % at 9.1 µM;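 active = activation above the solvent-only control well mean plus 3 SD, averaged across control plates, cut at about 5.2% in these data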
* = called active by the depositor; x = no result shown. Cut-off read from the data, not from the text of the source, unless noted: active = inhibition above about 4.5%; inactive = the rest.

SMILES | MsrA inhibitor | ABCB6 inh MLPCN | SMARCA2 activ | MsrA act | MsrA conf | others
CN(C(=O)CCn1nnc(-c2cccs2)n1)C1CCCCC1 | x | x | 4.0 | x | x
COc1cc(/C=C/c2nc3ccccc3c(=O)[nH]2)ccc1O | 7.0* | 99.0 | 9.0* | -3.0 | 4.5 | SMARCA2 act conf=12.8*;VP16 Luc act=12.2*
COc1ccccc1/C=C/C=N/NC(=O)c1cccs1 | 5.8* | 95.0 | 2.2 | -3.6 | 6.7*
N#Cc1cc(C#N)c(N2CCN(c3ccccn3)CC2)nc1N | 4.7* | 102.0 | 9.1* | -2.2 | 2.6 | SMARCA2 act conf=16.1*;VP16 Luc act=10.8*
COc1cc(/C=N/NC(=O)C(Cc2c[nH]c3ccccc23)NC(=O)OCc2ccccc2)cc([N+](=O)[O-])c1O (stereo not drawn) | 5.8* | 99.0 | -1.1 | -7.4 | 5.2*
COc1ccccc1/C=C\C=N\NC(=O)c1ccco1 | 1.7 | 99.0 | 3.8 | -2.2 | x
O=c1[nH]nc(N/N=C/c2ccccc2OC(F)F)c(=O)[nH]1 | 5.0* | 101.0 | -1.2 | -4.4 | 3.2
N#Cc1c(/N=C/c2cccs2)sc2c1CCCCC2 | 0.0 | 95.0 | 0.4 | -1.6 | x
S=C1NC2(CCCCC2)Cc2ccccc21 | 0.5 | 100.0 | -1.5 | -13.7 | x
CCN1CCN(c2ccc(S(=O)(=O)N3CCCCC3)cc2NC(=O)c2ccc(C)c(C)c2)CC1 | 1.2 | 95.0 | -3.9 | -0.6 | x
O=C(C[n+]1ccc(Cc2ccccc2)cc1)Nc1ccc([N+](=O)[O-])cc1Cl | 0.1 | 103.0 | 1.0 | 3.3 | x
N#C/C(=C(/O)CSc1ccccc1C(=O)O)c1nc2ccccc2s1 | 7.1* | 100.0 | -2.9 | -4.5 | 7.1*
O=C(N/N=C/c1ccc(Br)s1)c1ccncc1 | 4.7* | 93.0 | -1.4 | -8.4 | 4.8*
CC1CN(c2oc(-c3cccs3)nc2C#N)CC(C)O1 (stereo not drawn) | 2.3 | 91.0 | -3.0 | -2.9 | x
COc1ccc(CN2C[C@H]3CON(C)[C@H]3C[C@H]2c2ccc(-c3ccccc3)cc2)cc1 | 1.0 | 99.0 | -4.9 | -6.4 | x
CC1C[N+](=C2C=C(N3CCOCC3)CC(C)(C)C2)CC(C)O1 (stereo not drawn) | 11.1* | 94.0 | -0.6 | -13.2 | 6.7*
C=CCN1C(=O)[C@@H](CC(=O)NCCCCc2ccccc2)[C@]2(C(=O)OC)CCCCC=C12 | x | x | -2.6 | x | x
COCCNC(=O)/C(C#N)=C/C(C)=C/c1ccccc1 | 6.0* | 98.0 | 4.5 | -2.0 | 3.2
CC1(C)CC(N2CCCCC2)=CC(=[N+]2CCCCC2)C1 | 10.5* | 110.0 | -6.9 | -8.2 | 8.1*
COc1ccc(C(=O)NN(C)c2nc(-c3ccccc3)nnc2C(F)(F)F)cc1 | -0.4 | 100.0 | 1.1 | -6.5 | x
COc1ccc(Cn2cc(COC(=O)NCC(C)C)nn2)cc1 | x | x | -1.5 | x | x
O=C(O)c1ccc(/C=C/c2ccc3cccc(O)c3n2)cc1 | 5.6* | 95.0 | 8.0* | -5.0 | 5.3* | SMARCA2 act conf=15.6*;VP16 Luc act=6.2*
O=C(O)c1ccc(/C=N/Nc2ccc(F)cc2F)cc1 | 5.6* | 100.0 | 10.9* | -4.5 | 3.8 | SMARCA2 act conf=6.1;VP16 Luc act=4.8
COc1ccc([N+](=O)[O-])cc1NC(=O)COC(C)=O | 2.0 | 97.0 | 0.1 | -3.9 | x
C#CCN(CC=C)Cc1ccc(OC)cc1OC | x | x | 1.6 | x | x
SMILES | MsrA inhibitor | ABCB6 inh MLPCN | SMARCA2 activ | MsrA act | MsrA conf | others
O=C(Nc1nc2c(s1)CCCC2=O)c1cnccn1 | 4.7* | 101.0 | -0.8 | -4.2 | 3.1
CN(/N=C/c1ccc([N+](=O)[O-])o1)c1ccccc1 | 0.8 | 100.0 | 2.4 | -2.7 | x
O=C(COC(=O)/C=C/c1ccc(F)cc1)Nc1ccc(Cl)cn1 | 0.1 | 97.0 | -5.4 | -7.5 | x
Cc1nnc(N/N=C/c2ccc(-c3ccccc3F)o2)n1N | 6.1* | 101.0 | 11.8* | 1.4 | 6.0* | SMARCA2 act conf=7.0;VP16 Luc act=9.2*
CCN(C(=O)CSc1nnc(-c2cccnc2)n1Cc1ccco1)c1ccccc1 | x | x | -4.9 | x | x
CCOc1ccc(NC(=O)CN(C)C(=O)c2ccc(-c3ccc(C(C)=O)cc3)o2)cc1OCC | 4.9* | 104.0 | 4.2 | -2.9 | 2.8
COc1cc(/C=C2\NC(=S)NC2=O)ccc1OCc1cccc(C(=O)O)c1 | 5.4* | 91.0 | -0.1 | -8.4 | 3.5
Cc1cc(C)c2nc(N3C(=O)C(O)=C(C(=O)c4ccco4)C3c3ccco3)sc2c1 (stereo not drawn) | 0.4 | 101.0 | -1.3 | -4.5 | x
Cc1ccn2c(=O)c(NC(=O)COc3ccccc3)c(C)nc2c1 | 4.9* | 102.0 | -3.2 | -7.9 | 3.3
CC(C)Oc1cccc(-c2n[nH]c(=S)n2N=Cc2cccc([N+](=O)[O-])c2)c1 | x | x | 3.3 | x | x
COc1cc(-c2c(C#N)c(N)nc3[nH]c(=S)[nH]c(=O)c23)ccc1O | 5.0* | 100.0 | -1.0 | -0.5 | 3.9
O=C(c1ccc2c(=O)n(-c3ccccc3)c(=O)[nH]c2c1)N1CCN(c2ccc(F)cc2)CC1 | 0.0 | 95.0 | -2.5 | 2.3 | x
Cn1c(=O)c2c(nc(N/N=C/c3ccco3)n2C)n(C)c1=O | 6.2* | 98.0 | 1.7 | 1.5 | 6.8*
Cc1ccc(Cl)cc1NC(=O)C[n+]1ccc(Cc2ccc([N+](=O)[O-])cc2)cc1 | 6.6* | 97.0 | -3.2 | -3.4 | 0.9
COc1ccc(/C=C(\CC(=O)O)c2nc3ccccc3o2)cc1 | 5.9* | 102.0 | 1.2 | -5.2 | 4.1
CC(=O)c1c(C(=O)O)c2ccccc2[nH]c1=O | 5.1* | 102.0 | -3.6 | -1.8 | 0.9
Cc1cc[n+](-c2[nH]c(=O)sc2/C=N/N=C(\[O-])c2ccncc2)cc1 | 12.6* | 93.0 | 3.2 | -5.7 | 4.2
Fc1ccccc1/C=N/Nc1ncnc2nc[nH]c12 | 8.9* | 97.0 | 9.6* | -4.8 | 3.7 | SMARCA2 act conf=16.6*;VP16 Luc act=5.8*
COc1ccc(/C=C(/NC(=O)c2ccco2)C(=O)Nc2ccc(C(=O)O)cc2)cc1 | 6.2* | 96.0 | -0.6 | -1.5 | 2.1
O=C(O)COc1ccccc1/C=N/NC(=O)c1cc(-c2ccc(Cl)cc2)nc2ccccc12 | 5.0* | 101.0 | 1.1 | -5.8 | 4.1
O=c1c(Cl)c(N2CCOCC2)cnn1-c1nc2ccccc2[nH]1 | 4.8* | 96.0 | 6.8 | -3.9 | 2.6
O=C(NCCc1ccccc1)c1ccc(=O)oc1 | 8.2* | 92.0 | -1.2 | -15.5 | 8.0*
CSc1ccc(/C=N/NC(=O)c2cccc(O)c2)cc1 | 4.8* | 87.0 | 9.6* | -3.0 | 5.6* | SMARCA2 act conf=5.9;VP16 Luc act=13.9*

From PubChem BioAssay
